Assay results taken from paper PMC7819943, “Rice protein-binding microarrays: a tool to detect cis-acting elements near promoter regions in rice”.
The full ranking holds about 39,000 sequences; the median of “fluorescence intensity (a.u.)” is about 4,300, and the highest 2% start at about 39,000. The full list was thinned out, with the highest values kept by preference.

What follows are sequences tested against T1, OsSMF1 (Oryza sativa, UniProt Q6ZLB0 1-436) (assay: protein-binding microarray (RPBM); PBS, 2% BSA, 51.3 ng/ul salmon testes DNA, 50 uM zinc acetate, 200 nM TF, 25 C, 1 h; high values mean tight binding). Conditions: protein: recombinant; tags: N-terminal polyhistidine and DsRed monomer fusion (pET32a); chain copies: 2; label: CyDye5-dUTP incorporated in the synthesized complementary strand; 3' TTTTT single-stranded linker to array surface; dsDNA, one strand shown.
T1 sequence: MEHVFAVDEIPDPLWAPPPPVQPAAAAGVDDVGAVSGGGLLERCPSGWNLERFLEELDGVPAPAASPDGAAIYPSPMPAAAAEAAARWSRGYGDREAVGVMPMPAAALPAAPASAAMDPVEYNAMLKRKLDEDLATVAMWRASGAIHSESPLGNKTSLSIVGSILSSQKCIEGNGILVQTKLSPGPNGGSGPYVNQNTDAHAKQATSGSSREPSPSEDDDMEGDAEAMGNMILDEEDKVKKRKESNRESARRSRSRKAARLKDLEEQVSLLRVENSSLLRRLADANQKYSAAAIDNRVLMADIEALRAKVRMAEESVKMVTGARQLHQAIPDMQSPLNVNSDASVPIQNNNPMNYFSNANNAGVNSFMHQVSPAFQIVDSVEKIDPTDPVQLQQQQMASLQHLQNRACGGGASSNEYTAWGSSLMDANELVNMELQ
In short: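 Binding signal here means per-feature fluorescence intensity in arbitrary units. The values were read on an Axon 4000B scanner after a custom Agilent array, double-stranded by primer extension with Cy5-dUTP, was incubated with 200 nM protein at 25 °C for 1 h in PBS with 2% BSA, salmon testes DNA and 50 µM zinc acetate, then washed. The proteins were transcription factors with an N-terminal polyhistidine tag and DsRed, expressed in E. coli BL21-CodonPlus and purified on Ni–NTA.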

| Sequence | binding signal |
| --- | --- |
| TTAATGATTTTATTTGAATGGATCAGGGTCCAATTTGCTGCGGAGTCACCTAGTGCAG | 55800 fluorescence intensity (a.u.) |
| CAACACCGCCACGTAGGCGCCACATCAGCAAAACCATCCTCGGAGTCACCTAGTGCAG | 23200 fluorescence intensity (a.u.) |
| GGCGGCGCCGACGACTCCGCGCCGCTCGGCCTCATCGTCGCGGAGTCACCTAGTGCAG | 3190 fluorescence intensity (a.u.) |
| TTAATGCATACTGACAGCTGTTTATGTGCTTCAAATTTACCGGAGTCACCTAGTGCAG | 4700 fluorescence intensity (a.u.) |
| CTAGATTTATTAATATCGATATGAATGTGGAAAATGCTAGCGGAGTCACCTAGTGCAG | 18100 fluorescence intensity (a.u.) |
| CTCTCGAAGCTGCCCTAGCCTCTCCGCTGCTCCGATCCACCGGAGTCACCTAGTGCAG | 24500 fluorescence intensity (a.u.) |
| GCGCCACCTATAAAACGCCCGCGCGCCCCGCGCCGCCTCCCGGAGTCACCTAGTGCAG | 40300 fluorescence intensity (a.u.) |
| ATCCTTCATTATGTTAGAGTACCACATGGGAAGTCGAGACCGGAGTCACCTAGTGCAG | 3750 fluorescence intensity (a.u.) |
| CGTCGTGCCTACGGGCCGTTCGCGTGTCGTGTCGGCCCAACGGAGTCACCTAGTGCAG | 3850 fluorescence intensity (a.u.) |
| CGGCCGTGTTAAGCCTCTTCCAAAGTCAGCTGAGTTGTGCCGGAGTCACCTAGTGCAG | 5460 fluorescence intensity (a.u.) |
| GTGGAATATTTCTGATCATGGTTTGGGAATAAACGTTCTGCGGAGTCACCTAGTGCAG | 3310 fluorescence intensity (a.u.) |
| GTAGACGAAGACCTGGCAAGTCCTTGGGCTTAAATCTCACCGGAGTCACCTAGTGCAG | 17800 fluorescence intensity (a.u.) |
| CCACTGGCGACCGCCACGTCGACCTGGCGTGGGACCTCATCGGAGTCACCTAGTGCAG | 8920 fluorescence intensity (a.u.) |
| CTAATGCCACGTAAGTGCCACGTGGCATGAAAACCGGGTTCGGAGTCACCTAGTGCAG | 46300 fluorescence intensity (a.u.) |
| TCGCCACCGCCACGTCATCTCCCCACCCTCCTCCTCTTCCCGGAGTCACCTAGTGCAG | 44700 fluorescence intensity (a.u.) |
| CAAGTACCCAACCCGCGTCGTCATCGTCGTCTTCCTACTTCGGAGTCACCTAGTGCAG | 5510 fluorescence intensity (a.u.) |
| GATTGAAACATCAAGGACTAAACTGAGTCTCAGATGAAACCGGAGTCACCTAGTGCAG | 58100 fluorescence intensity (a.u.) |
| GCCACGTGGGATGAAGCCTAAGTCAACATCGCCACGTCAGCGGAGTCACCTAGTGCAG | 43200 fluorescence intensity (a.u.) |
| GGACGGTTTCGCTGATGTGGCGCCTACGTGGCATCCTAATCGGAGTCACCTAGTGCAG | 20300 fluorescence intensity (a.u.) |
| TATTACCACGTAGGCGCCACGTGGCGCCACGTCAGCAAAACGGAGTCACCTAGTGCAG | 42100 fluorescence intensity (a.u.) |
| GCCGCGCCGTCCTGTGTGTGCGTGGCGCCAATGCATGCTACGGAGTCACCTAGTGCAG | 3590 fluorescence intensity (a.u.) |
| ACACTAATTTCAAGGTTGCTCGTGAGTCATAATCCTGACGCGGAGTCACCTAGTGCAG | 7720 fluorescence intensity (a.u.) |

| Sequence | binding signal |
| --- | --- |
| CAAGATGGGTCGGGTTGGGTGGGGTTACTCGCACTAGCACCGGAGTCACCTAGTGCAG | 3160 fluorescence intensity (a.u.) |
| AGCGGTTTCGCTGACGTGGCGGTTAGGTGGCATTTGAATTCGGAGTCACCTAGTGCAG | 23800 fluorescence intensity (a.u.) |
| GGCAGGCTTGCACACAGGTGCAAAGATACGTGTGGCAGACCGGAGTCACCTAGTGCAG | 3240 fluorescence intensity (a.u.) |
| TTATATACTCCCTCTTTCCACGTAAGTTACATTTATTACTCGGAGTCACCTAGTGCAG | 7340 fluorescence intensity (a.u.) |
| ACAAACTTTGTATACGTGTATAAAATATTGATATATGTACCGGAGTCACCTAGTGCAG | 4410 fluorescence intensity (a.u.) |
| GTTGTTGTTCTTGGATGTGAATGTGAATAATGTGATGTTTCGGAGTCACCTAGTGCAG | 3350 fluorescence intensity (a.u.) |
| ACATATAATTGCCACGTCAGCGCCACATCAATGCCACGTGCGGAGTCACCTAGTGCAG | 26100 fluorescence intensity (a.u.) |
| TTGCCACGTAATCGCTACGTCAATGCCACGTGGGACGGAGCGGAGTCACCTAGTGCAG | 43800 fluorescence intensity (a.u.) |
| TGAAAATGGTGTTGGCATCATAAAATATTTAACCAACCCCCGGAGTCACCTAGTGCAG | 3150 fluorescence intensity (a.u.) |
| AAAAGATTCGTCTCGCAATTTACACGTAACCTGTGTAATTCGGAGTCACCTAGTGCAG | 7350 fluorescence intensity (a.u.) |
| GCAGAGGAACCTTGGTAGTAGTATTTGGTTTCTCAGAAGTCGGAGTCACCTAGTGCAG | 52600 fluorescence intensity (a.u.) |
| AGGAGGGGTGGAGCTGGAGCTGGAGCTGTGCCAAACAGGCCGGAGTCACCTAGTGCAG | 3190 fluorescence intensity (a.u.) |
| TAGGATTCAGCTCCTTCCTATTAGGGGTTCACCCGCGAGTCGGAGTCACCTAGTGCAG | 13800 fluorescence intensity (a.u.) |
| ACTTCACCAGTTCACCACCGTGGCACTCCCTGGGACTGAACGGAGTCACCTAGTGCAG | 3640 fluorescence intensity (a.u.) |
| CCAACCCATCTCCACCGTCCATCTCCATCCGACGCCTCCCCGGAGTCACCTAGTGCAG | 24300 fluorescence intensity (a.u.) |
| AAAACTTGCAACTGCAATTCATGTCAATTTGCCACATCACCGGAGTCACCTAGTGCAG | 13200 fluorescence intensity (a.u.) |
| ACCAATCGCATGACGATATTCCCGCTCCCACAATCGCGTTCGGAGTCACCTAGTGCAG | 3550 fluorescence intensity (a.u.) |
| CTAGAATGAGTGTTATGGCAGAGTGGTAGATGCTTGAAAACGGAGTCACCTAGTGCAG | 29600 fluorescence intensity (a.u.) |
| AAATTCCACGTGCCACATATTTCGTTCATTTGAGTTTATTCGGAGTCACCTAGTGCAG | 8820 fluorescence intensity (a.u.) |
| ATTTATCATTATTAACTAATAATAACATTGATGTAATTAACGGAGTCACCTAGTGCAG | 3400 fluorescence intensity (a.u.) |
| CTCATGATGGCTTTATCAATATCAAGATTTGATGACTCAGCGGAGTCACCTAGTGCAG | 15400 fluorescence intensity (a.u.) |
